Compound activity as filed in PubChem BioAssay.
Only some compounds are listed: those with a hit (about 2.3% of all), similar ones and a draw of the others.
M1 PAM – potentiates human M1 receptor response to acetylcholine; CHO-K1 hM1, Fluo-8 calcium fluorescence, ACh EC20; 0% = ACh EC20, 100% = maximal ACh; hit rate 0.088% among 360,000; activation, % at 3 µM; in the data active means activation above about 19%, passing the limit was not always enough
Target sequence (P11229 whole entry, looked up): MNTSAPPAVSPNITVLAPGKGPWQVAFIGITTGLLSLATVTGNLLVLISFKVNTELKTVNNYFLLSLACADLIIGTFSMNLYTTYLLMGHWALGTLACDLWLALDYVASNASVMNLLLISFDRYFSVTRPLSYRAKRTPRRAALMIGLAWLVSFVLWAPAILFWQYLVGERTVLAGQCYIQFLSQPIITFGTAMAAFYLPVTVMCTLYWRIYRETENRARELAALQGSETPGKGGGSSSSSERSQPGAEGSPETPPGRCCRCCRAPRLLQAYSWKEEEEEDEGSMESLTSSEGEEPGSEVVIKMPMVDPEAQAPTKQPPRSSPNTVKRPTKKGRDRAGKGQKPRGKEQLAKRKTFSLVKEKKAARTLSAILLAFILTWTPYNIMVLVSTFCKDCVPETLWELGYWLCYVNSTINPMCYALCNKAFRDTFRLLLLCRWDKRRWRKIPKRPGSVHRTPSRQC
CHO-K1 Ca antag – nonselective inhibitor or artifact in parental CHO-K1 cells; ATP-induced calcium, Fluo-8 fluorescence; inhibition, % at 3 µM; hit rate 0.6% among 360,000;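 active means inhibition above a per-plate cutoff, the plate's mean sample inhibition plus 3 SD, cut at about 24% in these data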
CHO-K1 Ca PAM – nonselective activator or artifact in parental CHO-K1 calcium assay; ATP EC20, Fluo-8 calcium fluorescence; 0% at ATP EC20, 100% at ATP max; activation, % at 3 µM; hit rate 0.02% among 360,000;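 active means activation above the run cutoff, the mean activation of all test compounds plus 3 SD, cut at about 40% in these data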;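 further: peak over basal fluorescence ratio in a 140 s read after ATP addition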
CHRM1 antagonist – antagonists of human M1 muscarinic receptor; CHO-K1 hM1, Fluo-8 calcium fluorescence, ACh EC80 antagonist; inhibition, % at 3 µM; hit rate 1.3% among 360,000; AID 588852;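 active means percent inhibition above its own plate's cutoff, namely the mean of that plate's compound wells plus 3 SD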;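 further: peak over basal fluorescence ratio during 140 s after agonist addition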
M1 ag parental – nonselective activator or artifact in parental CHO-K1 cells; Fluo-8 calcium fluorescence; scaled to maximal ATP response, vehicle zero; activation, % at 3 µM; hit rate 0.48% among 360,000; in the data active means activation above about 15%;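 further: untransfected CHO-K1 host cells lacking M1 receptor as counterscreen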
M1 ag – activates human CHRM1 receptor. AID 588814. hit rate 0.33% among 360,000. activation, % at 3 µM. CHO-K1 hM1, Fluo-8 calcium fluorescence, agonist mode; 0% DMSO, 100% acetylcholine EC100. P11229;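 active means activation above the run's mean compound activation plus 3 SD, cut at about 16% in these data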;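 further: peak over basal fluorescence ratio within a 140 s kinetic read after compound addition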
Numbers stand for hits; n = inactive; x = no result given.

SMILES | M1 PAM | CHO-K1 Ca antag | CHO-K1 Ca PAM | CHRM1 antagonist | M1 ag parental | M1 ag
O=C(NCc1ccncc1)C1CCN(S(=O)(=O)c2ccc(Cl)c(C(F)(F)F)c2)CC1 | n | n | n | n | n | n
CCOC(=O)CSc1nnc(CNc2ccc(Cl)cc2)n1Cc1ccccc1 | n | n | n | n | n | n
Cc1cc(NC(=O)CS(=O)(=O)c2cn(Cc3cccc(Cl)c3)c3ccccc23)no1 | n | n | n | n | n | 26.5
COc1ccc(CNC(NC(=O)c2ccccc2)(C(F)(F)F)C(F)(F)F)cc1 | n | n | n | n | n | n
COc1ccc(NC(=O)c2ccccc2OCc2ccc(F)cc2)c(OC)c1 | n | n | 43 | n | n | n
O=C(CSc1nnc2c(n1)[nH]c1ccccc12)NCc1ccccc1F | n | n | n | n | n | n
O=C(COC(=O)COc1ccc(Cl)cc1)NC1CC1 | n | n | n | n | n | n
CCOc1ccc(NC(=O)CNC(=O)c2nn(-c3ccc(OC)cc3)c(=O)c3ccccc23)cc1 | n | n | n | n | n | n
O=C(NC1CCCC1)C1CCN(C(=O)NCc2ccccc2)CC1 | n | n | n | n | n | n
CCN(CC)C(CNC(=O)CSc1nnnn1-c1ccc(C)c(C)c1)c1ccco1 (stereo not drawn) | n | n | n | n | n | n
Cc1c(C(=O)NCc2cccc(C(F)(F)F)c2)sc(=O)n1Cc1cccc(F)c1 | n | n | n | n | n | n
Cc1ccc2c(c1)N(C(=O)CCC(=O)N1CCN(c3ccccn3)CC1)CCO2 | n | n | n | 36.5 | n | n
COc1ccc(CCNc2oc(COc3ccc(Br)cc3)nc2C#N)cc1OC | n | n | n | 36 | n | n
Cc1ccnn1CCC(=O)N1CCCC(CCC(=O)N2CCN(c3ccccn3)CC2)C1 (stereo not drawn) | n | n | n | n | n | n
CC1(C)CC[C@]2(C(=O)O)CC[C@]3(CO)C(=CCC4[C@@]5(C)C[C@H](O)[C@H](O)[C@@](C)(C(=O)O)C5CC[C@]43C)[C@@H]2C1 (stereo partly drawn) | 26.6 | n | n | n | n | n
Cc1ccc(C2(c3noc(CN(C)Cc4ccccn4)n3)CCCC2)cc1 | n | n | n | 38.2 | n | n
CCOC(=O)C1CCN(S(=O)(=O)c2ccc3[nH]c4c(c3c2)CCCC4)CC1 | n | n | n | n | 16.0 | n
CC(C)(C)OC(=O)NC1CC2CCCC(C1)N2Cc1ccccc1 (stereo not drawn) | n | n | n | 98 | n | n
c1nc(NCCN2CCOCC2)c2c3c(sc2n1)CCCCC3 | n | n | n | n | n | n
c1ccc(OCCN2CCNCC2)cc1 | n | n | n | n | n | n
CCOc1cccc(OCCOCCN(C)Cc2ccccc2)c1 | n | n | n | 31.1 | n | n
Cc1ccccc1CN(C)C(C)C(=O)Nc1ccccc1F (stereo not drawn) | n | n | n | n | 19 | n
COc1cccc(-c2ccc(NC(=O)C3CCCN(CCCn4nc(C)cc4C)C3)cc2)c1 (stereo not drawn) | n | n | n | 49 | n | n
COc1ccccc1CNC(=O)c1cccc(S(=O)(=O)N2CCN(C)CC2)c1 | n | n | n | n | n | n
O=C(C[n+]1cc(-c2ccc(Cl)cc2)n2c1CCC2)Nc1nc(-c2ccc(F)cc2)cs1 | n | n | n | n | 18.0 | n
SMILES | M1 PAM | CHO-K1 Ca antag | CHO-K1 Ca PAM | CHRM1 antagonist | M1 ag parental | M1 ag
Cc1ccc2c(c1)C(=O)C(=O)N2Cc1ccc(Br)cc1 | n | n | n | n | n | 21
CC(C)Cn1c(N)c(C(=O)COC(=O)c2cccc(F)c2)c(=O)n(C)c1=O | n | n | n | n | n | n
Cc1ccccc1C(=O)Nc1ccc(-c2nc3ccc(C(=O)c4ccccc4)cc3[nH]2)cc1 | n | 34 | n | 28 | n | n
CCC(C)[C@@H](NC(=O)OC(C)(C)C)c1nnc(S(=O)(=O)Cc2cccc(C)c2)o1 (stereo partly drawn) | n | 26 | n | n | n | n
O=C(NN1C(=O)NC2(CCCCC2)C1=O)c1ccc(-c2ccc(Cl)cc2)o1 | n | n | n | 29 | n | n
CN(C)S(=O)(=O)N1CCN(c2ccccc2)CC1 | 29.6 | n | n | n | n | n
O=C(NC1CCCC1)C(c1ccccn1)N(C(=O)c1csnn1)c1ccccc1Br (stereo not drawn) | n | n | n | n | n | n
CN(C)c1ccc(/C=C/C(=O)c2ccc(O)cc2)cc1 | n | 25 | n | n | 53 | 53
COc1ccc(CCNC(=O)c2ccc(CS(=O)(=O)Cc3ccc(C)cc3)o2)cc1OC | n | n | n | n | 15 | n
C=CCC1(CC=C)CCCN1Cc1nc(COc2ccccc2)no1 | n | n | n | n | n | n
Cc1c(NS(=O)(=O)c2cccc(C(=O)N3CCC(C(N)=O)CC3)c2)c(=O)n(-c2ccccc2)n1C | 31.1 | n | n | n | n | n
Cc1ccc(NC(=O)N(CCCN2CCOCC2)Cc2cccs2)cc1C | 32 | n | n | n | n | n
O=C(c1cccc(S(=O)(=O)N2CCOCC2)c1)N1CCN(C/C=C/c2ccccc2)CC1 | n | n | n | 98 | n | n
CCOC(=O)c1c(C)nc2sc(C(=O)Nc3ccc(OC)cc3)c(N)c2c1-c1ccc(OC)cc1 | n | n | n | n | n | n
COc1ccc(CNc2ncnc3c2[nH]c2cc(OC)c(OC)cc23)cc1 | n | n | n | n | n | n
Cc1ccc(/C=C2/NC(=O)N(Cc3ccccc3)C2=O)s1 | n | 27 | n | n | n | n
Cc1ccc(C(=O)NCc2ccc3c(c2)OCO3)cc1Cl | n | 24 | n | n | n | n
Cc1nn(Cc2ccccc2)c(C)c1C(=O)N1CCN(S(=O)(=O)/C=C/c2ccccc2)CC1 | n | n | n | n | n | n
CC(CCCN(C)C)C(Cc1ccccc1)c1ccccc1 (stereo not drawn) | n | n | n | 80 | n | n
COc1ccc(OC)c(CN2C(=O)c3ccccc3C2c2nnnn2-c2ccc3c(c2)OCCO3)c1 (stereo not drawn) | x | n | n | x | n | x
CN(C)S(=O)(=O)c1cccc(NC(=O)COc2ccccc2C(=O)NCc2ccccc2)c1 | n | n | n | n | n | n
Cc1cc(-c2csc(NC(=O)c3ccc(=O)[nH]c3)n2)c(C)n1Cc1ccco1 | n | n | n | n | n | n
CCC(=O)OCOc1ccc(/C=C2/CCC(CN(C)C)C2=O)cc1 (stereo not drawn) | n | n | n | n | n | n
CCCCCNC(=O)c1ccc(NC(=O)CC2SC(N3CCCC3)=NC2=O)cc1 (stereo not drawn) | n | n | n | n | n | n
COc1ccc(C(CC(=O)c2ccc(C)cc2)Nc2ccc([N+](=O)[O-])cc2)cc1 (stereo not drawn) | n | n | n | n | 15 | n
Cc1cccc(OCCCCCn2ccnc2)c1 | n | n | n | n | n | 17.0
O=C(/C=C/c1ccccc1)c1ccc2c(c1)OCO2 | n | n | n | n | n | n
Cc1cc(C)cc(-c2nnc(SCC(=O)NCC3CCCO3)o2)c1 (stereo not drawn) | 28.4 | n | n | n | n | n
COc1ccc(C(=O)NNC(=S)NC(=O)c2cccnc2)cc1 | n | n | n | n | n | n
